Assay results reported in PubChem BioAssay AID651707 (NMMLSC, 2012).
In all, about 2,300 compounds went through this assay and about 170 (7.4%) were called active.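 How the source made its calls: active means over 5% cells positive for green fluorescent reporter, or over 2% positive for both it and APC stain; inactive means the rest, inconclusive results apart.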 These entries were drawn from the full list.

Assay: fluorescent artefacts in myeloid progenitor cells – cell-based, flow cytometry, GFP/APC, Cherry Pick01, artefact control for AML myeloid differentiation project, confirmation (AID 651707);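 on double positive: share of cells both GFP positive and bound by Mac1 APC antibody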;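 on fluorescence response: range taken on the double positive population between DMSO and positive control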
Conditions: ER-HoxA9 myeloid progenitors, no estrogen, GFP autofluorescence flow cytometry, stronger effect = higher value; double positive: measured here: double positive GFP/APC population; fluorescence response: vehicle wells 0%, positive control 100%

Compound	fluorescence response	double positive
Clc1ccc(-c2nnc(SCc3nc4ccccc4s3)o2)cc1	0% (inactive)	–
CC(C)(C)OC(=O)CNC(=O)c1[nH]cnc1C(=O)N[C@@H](Cc1ccccc1)C(=O)OCc1ccccc1	0% (inactive)	–
CN(C(=O)c1cccc([N+](=O)[O-])c1)c1ccccc1C(=O)NCc1ccccc1	0.4% (inactive)	–
Cc1cccc(-n2c(SCC(=O)Nc3cccc(S(=O)(=O)NC4=NCCCCC4)c3)nc3ccccc3c2=O)c1C	0% (inactive)	–
CC(C)CNC(=O)COC(=O)/C=C/c1ccccc1[N+](=O)[O-]	0% (inactive)	–
CC1(C)CC(=O)C2=C(C1)Nc1cc(C(=O)c3ccccc3)ccc1NC2c1ccccn1 (configuration not stated)	0.4% (inactive)	–
COc1ccc(C2CC(c3cccc(OC)c3)=NN2c2ccc(S(N)(=O)=O)cc2)cc1 (configuration not stated)	0.5% (inactive)	–
Cc1ccc(C)c(S(=O)(=O)N2CCN(c3ncnc4sccc34)CC2)c1	0% (inactive)	–
Cc1nc(C)c(-c2nnc(-c3cccc(S(=O)(=O)N(C)C)c3)o2)cc1C(=O)NN	0.7% (inactive)	–
CCOC(=O)c1c(-c2ccc(C)cc2)csc1/N=C(\C)C1=C(O)c2ccccc2C1=O	0% (inactive)	–
COc1ccc(C(C(=O)NCc2ccccc2)n2c(=O)c(-c3ccccc3)nc3ccccc32)cc1 (configuration not stated)	0.7% (inactive)	–
N#C/C(=C/c1ccc(N2CCCCC2)o1)C(=O)NCCc1c[nH]c2ccccc12	64.7% (active)	–
CC(=O)Nc1ccc(S(=O)(=O)Nc2ccc(N3CCCCC3)cc2)cc1	10.5% (active)	10.5%
O=c1oc2ccccc2cc1-c1csc(Nc2ccc(O)cc2)n1	55.3% (active)	–
Cc1ccc(C(=O)NC2CCCC(C)C2C)cc1S(=O)(=O)N1CCCCC1 (configuration not stated)	0% (inactive)	–
CC(=O)Nc1ccc(S(=O)(=O)Nc2ccc(N3CCOCC3)c(F)c2)cc1	0.8% (inactive)	0.2%
CCOC(=O)C(C(=O)OCC)C(C#N)c1ccccc1 (configuration not stated)	0% (inactive)	–
O=S(=O)(c1ccc(Br)cc1)c1nc(-c2ccccc2)oc1NCc1cccnc1	1.5% (inactive)	–
CC(C)C(=O)N1CCN(c2nc(-c3ccccc3)c3c(c2C#N)CC(C)(C)OC3)CC1	0% (inactive)	–
COc1cc(/C=C(\C#N)c2nc3ccccc3[nH]2)ccc1O	36.7% (active)	–
Cc1cccc(C)c1NC(=O)CCS(=O)(=O)c1cccc2nsnc12	0% (inactive)	–
O=C(NCC1CCCCC1)NCC1CCCCC1	0.2% (inactive)	–
O=C(Nc1cccc(-c2nc3ncccc3o2)c1)c1ccco1	0.2% (inactive)	–
N#CC1=C(N)Oc2c(sc3ccccc23)C1c1ccco1 (configuration not stated)	0% (inactive)	–
CCN(CC)c1ccc(/C=N/NC(=O)CNC(=O)c2cccs2)cc1	0% (inactive)	–
Cc1ccc2nc(-c3ccccn3)cc(C(=O)Nc3ccc4c(c3)OCO4)c2c1	0% (inactive)	–

Compound	fluorescence response	double positive
Cc1cc(NC(=O)CSc2nc(C(C)C)nc3sc4c(c23)CCC(C)C4)no1 (configuration not stated)	1.4% (inactive)	–
CCCCSc1nc2c(c(=O)n1CC)SC(C)C2 (configuration not stated)	0% (inactive)	–
Cc1ccc(-c2nc(C#N)c(NCCCn3ccnc3)o2)cc1	0.3% (inactive)	–
Cc1ccc(OS(=O)Nc2cccc3nccnc23)cc1 (configuration not stated)	0% (inactive)	–
COc1ccc(-c2ccc(OC(=O)NC3CCS(=O)(=O)C3)cc2)cc1 (configuration not stated)	0.7% (inactive)	0.4%
CCc1noc(C)c1C(=O)Nc1nc(-c2ccccc2)cs1	1% (inactive)	–
COc1cccc(NC(=O)[C@H](Cc2c[nH]c3ccccc23)NC(=O)[C@@H]2Cc3ccccc3CN2)c1	0.6% (inactive)	–
CC(C)OC(=O)CN1C(=O)C(=O)c2ccccc21	0.5% (inactive)	–
O=C(NC(=O)c1ccccc1)Nc1ccccc1O	1.3% (inactive)	–
CCOc1ccc(NC(=O)CSc2nc3c(c(=O)n2-c2ccccc2OC)SCC3)cc1	0.5% (inactive)	–
COc1ccc2nc(N3CCN(C(=O)c4ccc([N+](=O)[O-])o4)CC3)sc2c1	0% (inactive)	–
Nc1ccc2nc3c(=O)[nH]c(=S)[nH]c3nc2c1	0% (inactive)	–
COc1ccccc1N1CCN(C(=O)c2cc(-c3ccc(Br)cc3)on2)CC1	0.3% (inactive)	–
CCOC(=O)C1=C(CN2CCc3ccccc32)NC(=O)NC1c1cccc([N+](=O)[O-])c1 (configuration not stated)	0% (inactive)	–
CNC[C@H]1Oc2c(NC(=O)C3CCCCC3)cccc2C(=O)N([C@H](C)CO)C[C@@H]1C	0% (inactive)	–
COc1ccc(-c2nnc(SCC(=O)c3cccs3)o2)c(OC)c1	3.4% (inactive)	–
Cc1c(C(=O)OCC(=O)N(CCC#N)c2ccccc2)oc2c1ccc1ccccc12	0% (inactive)	–
O=S(=O)(NCc1cccnc1)c1ccc(Cl)nc1	0.4% (inactive)	–
COc1ccc(N(CC(=O)NC2CCCCCCC2)S(=O)(=O)c2c(C)nn(C)c2C)cc1	0% (inactive)	–
COCCCn1c(=O)/c(=C/c2ccccc2OC(C)C)s/c1=C(\C#N)C(=O)Nc1ccc(C(=O)O)cc1	0% (inactive)	–
CSc1nnc(-c2ccncc2)n1CCCN1CCCC1=O	0% (inactive)	–
CC1CCCC(NC(=O)CN2CCN(Cc3ccc(Cl)cc3)C2=O)C1C (configuration not stated)	0% (inactive)	–
CCOC(=O)CC(=O)CSc1nc(-c2ccccc2)cc(-c2ccc(Cl)cc2)c1C#N	0% (inactive)	–
CCCC(=O)Nc1c(O)c2ccccc2[nH]c1=O	0% (inactive)	–
Cc1cccc(OCC(O)CN2CCN(CCN3C(=O)c4cccc5cccc(c45)C3=O)CC2)c1C (configuration not stated)	0% (inactive)	–
CC1=C(C(N)=O)C(c2ccc3c(c2)OCO3)n2nc(-c3cccc(C)c3)nc2N1 (configuration not stated)	0% (inactive)	–

Compound	fluorescence response	double positive
Cc1cc(C)c(S(=O)(=O)NCC2CCC(C(=O)NCc3ccc4c(c3)OCO4)CC2)c(C)c1 (configuration not stated)	0.2% (inactive)	–
CCOC(=O)c1c(-c2cccc(C)c2)csc1NC(=O)c1c(-c2ccccc2)noc1C	0% (inactive)	–
O=C(CN(c1ccccc1)S(=O)(=O)c1ccc(Cl)cc1)Nc1ccccc1C(=O)N1CCCC1	0% (inactive)	–
CC(CNc1ccc([N+](=O)[O-])cc1)NC(=O)c1ccccc1Br (configuration not stated)	0.4% (inactive)	–
CC(C)CC(COCc1ccc(Cl)cc1)N1CCN(C(=O)c2ccc(C(F)(F)F)cc2)CCC1=O (configuration not stated)	0% (inactive)	–
CCOc1ccc(C(=O)Nc2ccc(S(=O)(=O)NCC3CCCO3)cc2)cc1OCC (configuration not stated)	0.3% (inactive)	–
Fc1cccc(Cl)c1CSc1ccc(-c2ccco2)nn1	0.5% (inactive)	0.2%
COc1ccc(C(=O)N(Cc2ccccc2)c2ccc(C)cc2)cc1S(=O)(=O)N1CCOCC1	1.5% (inactive)	–
O=C(Nc1ccccc1N1CCN(c2ccccc2)CC1)c1cccc(F)c1	0% (inactive)	–
COC(=O)CN(c1cccc(C(C)=O)c1)S(C)(=O)=O	0% (inactive)	–
O=C(NCCN=C1NS(=O)(=O)c2ccccc21)c1ccc(S(=O)(=O)N2CCOCC2)cc1	4.3% (inactive)	–
Cc1ccc2c(c1)C1C[N+](C)(CC(=O)c3ccccc3)CCC1N2C(=O)c1ccccc1Cl (configuration not stated)	0% (inactive)	–
CCc1c(C)sc(NC(=O)c2cccs2)c1C(N)=O	0% (inactive)	–
O=C(Cn1cc(-c2nnnn2-c2ccc(Cl)cc2)c(=O)c2ccccc21)c1ccccc1	0% (inactive)	–
COc1ccccc1NC(=O)c1cc(Cl)nnc1Cl	0.6% (inactive)	–
Cc1ccc(Nc2cc(C)nc3c(C)ccc([N+](=O)[O-])c23)cc1	6.7% (active)	–
COc1cccc(NC(=S)NCc2ccccn2)c1	0.3% (inactive)	–
CN1OC(COC(=O)c2ccc(Cl)cc2)CC1c1ccccc1 (configuration not stated)	0.3% (inactive)	–
O=C1c2ccccc2C(=O)N1Cc1cc(-c2ccccc2Cl)no1	0% (inactive)	–
CC(C)c1nc2ccc(C(=O)O)cc2[nH]1	0.4% (inactive)	0.4%
O[C@H]1C[C@H](c2ccc(Cl)cc2)N(Cc2cccs2)C[C@@H]1n1cc(C2CC2)nn1	0.5% (inactive)	–
CN(C(=O)CSc1nnc(C2CC2)n1C)C1CCCc2ccccc21 (configuration not stated)	0% (inactive)	–
Cn1c2ccccc2c2cc(/C=C(\NC(=O)c3ccccc3)C(=O)NCC(=O)O)ccc21	0% (inactive)	–
Cc1cc(C)n(C(=O)c2ccc(C)c(S(=O)(=O)N3CCOCC3)c2)n1	2.3% (inactive)	–
O[C@H]1CN(Cc2cccs2)[C@@H](c2ccc(Cl)cc2)C[C@@H]1n1cc(C2CC2)nn1	0% (inactive)	–
Cc1ccc2c(c1)c1ncn(Cc3ccc(F)cc3)c(=O)c1n2C	0% (inactive)	–

Compound	fluorescence response	double positive
CCN(CC)CC(=O)c1c[nH]c2ccc(OC)cc12	0.3% (inactive)	–
COc1ccc(S(=O)(=O)N2CCC(C(=O)N3CCc4ccccc4C3)CC2)cc1OC	0% (inactive)	–
Cc1nn(-c2ncccn2)c2c1C(=O)CC(C)(C)C2Br (configuration not stated)	0% (inactive)	–
O=C(CN1C(=O)NC(Cc2c[nH]c3ccccc23)C1=O)Nc1ccccc1C(F)(F)F (configuration not stated)	0% (inactive)	–
CC#CC[N+](C)(C)CCCCCC	0% (inactive)	–
CN1CCC(CN)(N2CCN(c3ccccc3)CC2)CC1	0.6% (inactive)	–
C/C(=C\c1ccccc1)C1NC(=O)c2c(sc3c2CCCC3)N1 (configuration not stated)	0% (inactive)	–
Nc1nc(Nc2ccccc2F)nc(NC2CCCCC2)c1[N+](=O)[O-]	0% (inactive)	–
Cc1cc(C)c(-c2csc(NC(=O)CCCc3nc4ccccc4c(=O)[nH]3)n2)c(C)c1	2.2% (inactive)	–
Cn1c(CNC(=O)c2ccccc2F)nnc1SCc1ccc(F)cc1	0% (inactive)	–
Cc1ccc(-n2nc3cc(C)c(NC(=O)c4cccnc4)cc3n2)cc1	4.7% (inactive)	–
CNc1nc(=O)n(C2CCCO2)cc1C (configuration not stated)	0% (inactive)	–
COc1cc(/C=C2/SC(=S)N(Cc3ccccc3)C2=O)cc(OC)c1O	97.2% (active)	–
CCN(CC)C(=O)CSC(Nc1cccc(F)c1)=C(C#N)C#N	7.7% (active)	–
O=C(CN1CCN(C2CCCCC2)CC1)Nc1ccccc1N1CCCCC1	0% (inactive)	–
CCC1CCCCN1CCCNC(=O)Cn1nc(-c2ccccc2)ccc1=O (configuration not stated)	0% (inactive)	–
COc1ccccc1CNC(=O)c1cc(-c2cc(Cl)ccc2C)n[nH]1	0% (inactive)	–
CCOC(=O)c1c(-c2ccccc2)oc2ccc(OCC(=O)NN)cc12	0% (inactive)	–
Cc1nn(-c2cc(Cl)ccc2N)c(=O)c2ccccc12	0% (inactive)	–
C=CCNc1nnc(SCC(=O)N2CCCCC2)c2ccccc12	0.3% (inactive)	–
CC(=O)N1c2ccc(S(=O)(=O)N3CCCC(C(=O)Nc4cccc(F)c4)C3)cc2CC1C (configuration not stated)	0% (inactive)	–
COc1cc(N=Cc2c(O)[nH]c3ccccc23)cc(OC)c1OC	0% (inactive)	–
O=C(Nc1cccc2ncccc12)c1ccc(-c2ccc(Cl)cc2Cl)o1	0.6% (inactive)	–
O=C(CCCN1C(=O)CCC1=O)Nc1ccc(Cl)c(C(F)(F)F)c1	0% (inactive)	–
